Screens from PubChem BioAssay.
LYPLA1 inh = counter-screen for PME1 inhibitors: inhibitors of human LYPLA1 | recombinant LYPLA1, FP-Rh probe fluorescence polarization | inhibition, % at 5.9 µM | 320,000 tested, 0.16% active;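 active = inhibition above the mean of all tested compounds plus 3 SD, set per campaign, cut at about 14% in these data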;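 note: inhibitors block serine hydrolase probe labeling of LYPLA1 so polarization falls; 0% = enzyme with DMSO and 100% = wells lacking LYPLA1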
Target sequence (O75608 whole entry, looked up): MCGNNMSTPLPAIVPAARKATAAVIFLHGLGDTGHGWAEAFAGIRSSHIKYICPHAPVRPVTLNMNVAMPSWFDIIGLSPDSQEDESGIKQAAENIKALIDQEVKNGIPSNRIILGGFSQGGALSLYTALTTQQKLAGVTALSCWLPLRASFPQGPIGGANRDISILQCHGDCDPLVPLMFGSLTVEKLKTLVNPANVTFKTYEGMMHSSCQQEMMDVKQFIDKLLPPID
PME-1 primary = PME-1 (human) inhibition; recombinant PME-1, FP-Rh probe fluorescence polarization; inhibition, % at 5.9 µM; 320,000 tested, 0.53% active; Q9Y570;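 active = inhibition above the campaign mean of all compounds plus 3 SD, cut at about 26% in these data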;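 note: competitive labeling of PME-1 active site by serine hydrolase directed probe; 0% = PME-1 with DMSO and 100% = wells lacking PME-1 enzyme; inhibitors block probe labeling so polarization falls and inhibition rises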
Target sequence (Q9Y570 whole entry, looked up): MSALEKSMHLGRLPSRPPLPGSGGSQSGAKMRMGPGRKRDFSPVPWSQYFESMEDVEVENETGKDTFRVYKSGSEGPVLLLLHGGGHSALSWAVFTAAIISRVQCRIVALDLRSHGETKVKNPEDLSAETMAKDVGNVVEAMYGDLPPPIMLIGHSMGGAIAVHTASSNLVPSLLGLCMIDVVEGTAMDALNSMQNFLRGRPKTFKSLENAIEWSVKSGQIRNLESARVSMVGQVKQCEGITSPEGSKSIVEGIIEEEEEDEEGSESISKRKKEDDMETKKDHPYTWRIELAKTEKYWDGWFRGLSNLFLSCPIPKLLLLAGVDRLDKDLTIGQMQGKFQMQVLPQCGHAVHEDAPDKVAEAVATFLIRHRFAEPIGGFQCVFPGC
LYPLA2 inh = counter-screen for PME1 inhibitors: inhibitors of human LYPLA2; O95372; recombinant LYPLA2, FP-Rh probe fluorescence polarization; inhibition, % at 5.9 µM; 320,000 tested, 0.38% active;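 active = inhibition above the screen-wide mean plus 3 SD, limit set per campaign, cut at about 26% in these data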;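 note: 0% = LYPLA2 with DMSO and 100% = wells lacking LYPLA2 enzyme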
PREPL inhibitor = inhibits the human prolyl oligopeptidase-like enzyme; Q4J6C6; recombinant PREPL, fluorescence polarization activity-based probe; inhibition, % at 5.96 µM; 320,000 tested, 0.68% active; AID 2751;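 note: 0% = enzyme with DMSO and 100% = wells lacking enzyme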
Fam108B counter = blocks mouse Fam108B hydrolase in RBBP9 counter-screen | recombinant Fam108B, FP-Rh probe fluorescence polarization | 300,000 tested, 0.33% active | inhibition, % at 9.51 µM | AID 1947;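 active = inhibition above the screen mean inhibition plus 3 SD, computed separately per campaign, cut at about 18% in these data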;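 note: inhibitors lower polarization as less probe binds the enzyme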
LYPLA2 conf = counter-screen for PME1 inhibitors: confirmation of human LYPLA2 inhibitors | shares compounds with LYPLA2 inh | recombinant LYPLA2, FP-Rh probe fluorescence polarization | inhibition, % at 5.9 µM | 1,100 tested, 72% active | AID 2232;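 active = mean inhibition across replicates above the hit cutoff set in the primary screen, cut at about 26% in these data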;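 note: blocked labeling of the enzyme by serine hydrolase FP-Rh probe lowers polarization; 0% = enzyme with DMSO and 100% = wells lacking LYPLA2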
LYPLA2 gel ABPP = LYPLA2 (human) inhibition, late stage results; inhibition, % at 20 µM; rhLYPLA2 in mouse brain proteome, gel ABPP FP-Rh; AID 652029; 150 tested, 30% active; shares compounds with LYPLA2 inh;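 active = inhibition of LYPLA2 enzyme probe labeling above about 50%, limit read from the data; inactive = inhibition below that limit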;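 note: loss of FP-Rh probe labeling of the LYPLA2 gel band measured as band density; 0% = DMSO only control band and 100% = blank gel background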
PREPL confirm = human PREPL inhibition, confirmation; shares compounds with PREPL inhibitor; recombinant PREPL, fluorescence polarization activity probe; inhibition, % at 5.96 µM; 2,000 tested, 67% active; AID 2803;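 note: 0% = protein with DMSO and 100% = wells lacking protein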
* hit, by the source's call; . = no result shown. Sampled rows, rich in hits. Any-hit rate of the full collection: about 1.3%. Cut-off read from the data, not from the text of the source, unless noted: active = inhibition above about 43%; inactive = the rest.

SMILES	LYPLA1 inh	PME-1 primary	LYPLA2 inh	PREPL inhibitor	Fam108B counter	LYPLA2 conf	PREPL confirm	others
Cc1occc1-c1nnc(SCC(=O)c2c[nH]c3ccccc23)n1C	-0.3	-2.3	-10.2	21.1	0.2	.	.
Cc1nn(C)c(Cl)c1C(N)=O	1.0	1.2	3.8	2.1	0.2	.	.
O=C(COC(=O)c1cnccn1)c1ccc(C2CCCCC2)cc1	0.9	-7.9	30.6*	-14.8	1.4	30.3*	.
O=C(N/N=C/c1c[nH]c2ccccc12)c1ccccc1	3.1	1.7	6.9	2.1	-0.2	.	.
CC(=O)c1ccc(N2CCN(c3ccc(C(N)=O)cc3[N+](=O)[O-])CC2)cc1	10.1	7.3	23.0	15.6	-0.6	.	.
O=[N+]([O-])c1ccc(C(O)CN=Cc2ccc(O)cc2O)cc1 (stereo not drawn)	-8.2	-6.4	-2.1	48.5*	2.6	.	10.8
Cc1ccc(S(=O)(=O)N2CCN(C(=O)COC(=O)c3oc4ccccc4c3C)CC2)cc1	-0.5	25.1	5.1	2.4	2.7	.	.
Cc1nn(Cc2ccccc2)c2c1C(c1cccc(Cl)c1)C(C#N)=C(N)O2 (stereo not drawn)	-3.4	4.3	1.6	-2.1	7.1	.	.
COc1ccc(-n2nc(C(=O)NCC(=O)N3CCCCC3)c3ccccc3c2=O)c(OC)c1	-2.4	1.4	-0.3	11.1	3.6	.	.
COc1cc(CN(C(=O)c2cccs2)C2CCS(=O)(=O)C2)cc(OC)c1OC (stereo not drawn)	5.9	-1.7	4.4	-0.2	0.0	.	.
CC(C)n1nc(C(=O)N2CCN(S(=O)(=O)c3cccs3)CC2)c2ccccc2c1=O	0.3	6.7	4.6	-0.6	0.2	.	.
O=C(COc1ccc(Cl)cc1)N1CCN(Cc2ccc3c(c2)OCO3)CC1	0.9	-11.4	33.6*	-7.0	-3.5	29.2*	.
O=C(COc1ccccc1[N+](=O)[O-])Nc1ccc(N2CCN(C(=O)c3cccs3)CC2)cc1	10.2	7.3	46.1*	44.4*	3.9	47.9*	64.4*
CCCn1c(SCC(=O)c2c[nH]c3ccccc23)nnc1-c1ccncc1	-6.8	3.3	6.6	44.1*	6.4	.	34.7
CC(C)NC(=O)NC(=O)COC(=O)c1cc(S(=O)(=O)N2CCCCC2)ccc1N1CCOCC1	1.5	0.1	26.6*	11.6	-1.3	24.4	.
CCOC(=O)c1nc2c(=O)n(C)c(=O)n(C)c2n(C)c1=O	-1.3	-4.5	4.0	11.4	0.4	.	.
O=C(OCCOc1cccc(Cl)c1)c1cc(S(=O)(=O)N2CCCCC2)ccc1N1CCOCC1	12.5	1.4	52.8*	14.8	-1.2	58.2*	.
O=C(c1ccc(CNc2c(N3CCCC3)c(=O)c2=O)cc1)N1CC=C(c2ccccc2)CC1	11.9	6.9	47.0*	43.5*	3.0	52.5*	41.7	LYPLA2 gel ABPP=21.0
CCn1cc(CN2CCCC(C(=O)Nc3ccc(-c4cscn4)cc3)C2)cn1 (stereo not drawn)	-1.1	-2.7	0.8	3.3	-3.8	.	.
CCn1c(=O)cc(OCC(=O)N2CCN(c3cccc(C(F)(F)F)c3)CC2)c2ccccc21	7.5	3.1	51.0*	-0.4	0.1	46.8*	.
CCC1CCC(c2nnc(-c3ccc([N+](=O)[O-])cc3)o2)CC1 (stereo not drawn)	6.0	-2.3	49.3*	3.8	3.9	51.3*	.	LYPLA2 gel ABPP=23.0
Cc1ccc2cc(CCNC(=O)c3ccc(C)c([N+](=O)[O-])c3)c(=O)[nH]c2c1	-0.7	-7.9	1.3	-31.8	-1.0	.	.
CCc1ccc(CNc2ccc(N3CCN(C(C)=O)CC3)cc2)cc1	4.3	-7.9	8.8	65.5*	8.6	.	57.0*
NC(=O)c1sc2nc3c(c(-c4ccco4)c2c1N)CCC3	-4.1	12.0	3.8	31.4	10.7	.	.
O=C(Cc1cccc2ccccc12)Nc1nnc(-c2cccc([N+](=O)[O-])c2)s1	-7.4	-8.4	-6.6	45.8*	-21.4	.	27.7
SMILES	LYPLA1 inh	PME-1 primary	LYPLA2 inh	PREPL inhibitor	Fam108B counter	LYPLA2 conf	PREPL confirm	others
O=C(CSc1ccc(Cl)cc1)Nc1ccc(NC(=O)c2ccco2)cc1	-0.3	-5.6	14.5	-4.6	-5.9	.	.
Cc1noc(C)c1-c1nc(CSc2ccccc2)no1	5.2	-6.6	-5.1	-2.6	4.9	.	.
Nc1nc(SCC(=O)c2c(N)n(Cc3ccccc3)c(=O)[nH]c2=O)n[nH]1	0.9	-0.3	3.3	-14.1	0.9	.	.
CC(C)C[C@@H]1CN=C(N)N1C[C@@H]1CCCN1C[C@H](C)N1C[C@@H](Cc2ccccc2)N(CCCC2CCCC2)C1=N	.	.	.	52.2*	.	.	42.8
COC(=O)CCC(=O)OC1(C)C(=O)C=C2C=C(C3CC3)N(CCc3c[nH]c4ccccc34)C=C2C1=O (stereo not drawn)	2.8	5.0	5.0	63.3*	0.5	.	52.1*
CC(C)(C)NC(=O)CSCc1ccc(Br)cc1	-0.8	-6.8	2.6	5.8	0.4	.	.
COc1ccc(/C=N/NC(=O)c2cc(C)n(-c3ccccc3)c2C)cc1OC	-5.5	-3.7	-1.7	10.8	4.3	.	.
O=c1c2ccc([N+](=O)[O-])cc2ncn1CCOc1ccccc1	-0.9	0.6	0.5	44.4*	0.5	.	32.7
CCN(CC)c1ccc(S(=O)(=O)N2CCOCC2)cc1NC(=O)Nc1ccccc1	.	.	.	12.8	.	.	.
C#CCOCCOCCOCCNc1nc(N2CCN(C(=O)CCCCCCCCCCNC(=O)[C@H]([C@@H](C)CC)n3cc(CCCCCN)nn3)CC2)nc(N2CCN(C(=O)CCCCCCCCCCNC(=O)[C@H]([C@@H](C)CC)n3cc(CCCCN=C(N)N)nn3)CC2)n1	10.8	-15.6	56.8*	63.1*	-7.5	56.3*	56.8*
O=c1[nH]c(CN2CCN(c3ccc([N+](=O)[O-])cc3)CC2)nc2ccsc12	2.2	-24.2	8.6	46.1*	2.7	.	29.1
CCC(CO)Oc1cc(NCc2ccccc2)c2ncn(C(C)C)c2c1 (stereo not drawn)	.	.	.	39.4	.	.	.
CSCCC1NC(=O)N(CC(=O)N2N=C(c3ccc(Cl)cc3)CC2c2ccco2)C1=O (stereo not drawn)	0.4	-5.4	41.4*	-108.3	-7.7	36.8*	.
CCN1C(=O)CC(C(=O)Nc2ccc(F)cc2)SC1=Nc1cccc(OC)c1 (stereo not drawn)	2.2	-6.4	29.0*	10.2	-4.8	7.7	.
C/C(=N\Nc1ccc([N+](=O)[O-])cc1)c1cccc(N)c1	-4.5	4.0	0.7	54.5*	4.1	.	45.8*
